From paper PMC8384837, “Expanding the binding specificity for RNA recognition by a PUF domain”
Substitutions are numbered along the chain they refer to.

Key:
Assay in all cases: yeast three-hybrid, YBZ-1, SC-Leu-His + 0.5 mM 3-AT, 4 days
Settings in all cases: tags: N-Gal4 AD-HA kept; label: inside an RPR1-promoter hybrid RNA with tandem MS2 sites; ssRNA
[1] = biological target: T1, PUM1 PUF domain R6-TWA (Homo sapiens, UniProt Q14671 828-1176, N1043T;Y1044W;Q1047A)
T1 sequence: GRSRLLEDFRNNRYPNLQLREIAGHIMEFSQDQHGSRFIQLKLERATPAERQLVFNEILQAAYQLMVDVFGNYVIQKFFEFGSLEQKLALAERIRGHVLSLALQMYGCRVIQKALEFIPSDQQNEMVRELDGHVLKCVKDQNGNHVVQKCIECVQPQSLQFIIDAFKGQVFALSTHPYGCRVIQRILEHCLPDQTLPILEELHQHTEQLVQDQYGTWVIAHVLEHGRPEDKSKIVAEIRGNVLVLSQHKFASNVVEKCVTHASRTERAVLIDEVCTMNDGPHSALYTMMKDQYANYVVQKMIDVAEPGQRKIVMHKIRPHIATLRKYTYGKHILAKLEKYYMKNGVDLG
Summary of the method: (§1)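 The interaction score is the log change in how often each variant appears, from input to selection. Frequencies came from PCR-amplified, Illumina-sequenced repeat regions of Pumilio-1 PUF domain libraries grown in strain YBZ-1 (LexA–MS2 coat fusion, HIS3 reporter) alongside matching RNA elements. Input plates were SC-Leu and selection plates were SC-Leu-His + 0.5 mM 3-AT, each for four days, and the log2 calculation used a pseudocount of 1 where a variant was absent.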

[2] = biological target: T2, PUM1 PUF domain R6-IWK (Homo sapiens, UniProt Q14671 828-1176, N1043I;Y1044W;Q1047K)
T2 sequence: T1 sequence with T216I, A220K
Summary of the method: as §1

[3] = biological target: PUM1 PUF domain R3-MRG (Homo sapiens, UniProt Q14671 828-1176, C935M;Q939G)
Summary of the method: as §1

[4] = biological target: PUM1 PUF domain R3-GWL (Homo sapiens, UniProt Q14671 828-1176, C935G;R936W;Q939L)
Summary of the method: as §1

[5] = biological target: PUM1 PUF domain R3-RCD (Homo sapiens, UniProt Q14671 828-1176, C935R;R936C;Q939D)
Summary of the method: as §1

[6] = biological target: PUM1 PUF domain R8-KKA (Homo sapiens, UniProt Q14671 828-1176, N1122K;Y1123K;Q1126A)
Summary of the method: as §1

[7] = biological target: PUM1 PUF domain R1-KNR (Homo sapiens, UniProt Q14671 828-1176, S863K;R864N;Q867R)
Summary of the method: as §1

[8] = biological target: PUM1 PUF domain R1-RLV (Homo sapiens, UniProt Q14671 828-1176, S863R;R864L;Q867V)
Summary of the method: as §1

[9] = biological target: PUM1 PUF domain R5-KSK (Homo sapiens, UniProt Q14671 828-1176, C1007K;R1008S;Q1011K)
Summary of the method: as §1

[10] = biological target: PUM1 PUF domain R5-RSM (Homo sapiens, UniProt Q14671 828-1176, C1007R;R1008S;Q1011M)
Summary of the method: as §1

[11] = biological target: PUM1 PUF domain R5-KRS (Homo sapiens, UniProt Q14671 828-1176, C1007K;Q1011S)
Summary of the method: as §1

[12] = biological target: PUM1 PUF domain R4-FNI (Homo sapiens, UniProt Q14671 828-1176, N971F;H972N;Q975I)
Summary of the method: as §1

[13] = biological target: PUM1 PUF domain R7-KFR (Homo sapiens, UniProt Q14671 828-1176, S1079K;N1080F;E1083R)
Summary of the method: as §1

[14] = biological target: PUM1 PUF domain R7-TVV (Homo sapiens, UniProt Q14671 828-1176, S1079T;N1080V;E1083V)
Summary of the method: as §1

[15] = biological target: PUM1 PUF domain R5-NVA (Homo sapiens, UniProt Q14671 828-1176, C1007N;R1008V;Q1011A)
Summary of the method: as §1

[16] = biological target: PUM1 PUF domain R3-GRG (Homo sapiens, UniProt Q14671 828-1176, C935G;Q939G)
Summary of the method: as §1

[17] = biological target: PUM1 PUF domain R3-LFL (Homo sapiens, UniProt Q14671 828-1176, C935L;R936F;Q939L)
Summary of the method: as §1

[18] = biological target: PUM1 PUF domain R4-MFN (Homo sapiens, UniProt Q14671 828-1176, N971M;H972F;Q975N)
Summary of the method: as §1

[19] = biological target: PUM1 PUF domain R3-VRS (Homo sapiens, UniProt Q14671 828-1176, C935V;Q939S)
Summary of the method: as §1

[20] = biological target: PUM1 PUF domain R1-GYK (Homo sapiens, UniProt Q14671 828-1176, S863G;R864Y;Q867K)
Summary of the method: as §1

PUM1 PUF domain R5-KRS, sequence (Q14671 828-1176 C1007K/Q1011S): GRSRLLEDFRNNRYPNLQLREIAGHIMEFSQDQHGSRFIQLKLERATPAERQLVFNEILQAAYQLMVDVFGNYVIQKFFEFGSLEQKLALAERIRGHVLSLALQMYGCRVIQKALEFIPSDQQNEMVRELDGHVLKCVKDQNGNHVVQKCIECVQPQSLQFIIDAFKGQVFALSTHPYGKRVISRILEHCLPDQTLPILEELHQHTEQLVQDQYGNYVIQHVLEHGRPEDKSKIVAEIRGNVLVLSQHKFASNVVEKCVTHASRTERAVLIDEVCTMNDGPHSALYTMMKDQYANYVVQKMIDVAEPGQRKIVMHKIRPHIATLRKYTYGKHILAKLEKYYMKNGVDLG

Question: Which results are given for “GGCUAGAACUAGUGGAUCCCCCGGCGCCCGGCGGCUCGAGCCCGGGUAAGUGAAAAUAGUCUGCAUGCCGCCGGGCGCCAUGCCUGCAGGUCGACUCUAGAAAACAUG”?
Answer: binding signal [1]: 4.52 log2 enrichment (interaction score); binding signal [2]: 5.15 log2 enrichment (interaction score)

Question: Which results are given for “GGCUAGAACUAGUGGAUCCCCCGGCGCCCGGCGGCUCGAGCCCGGGUAAGUGUAAUUAGUCUGCAUGCCGCCGGGCGCCAUGCCUGCAGGUCGACUCUAGAAAACAUG”?
Answer: binding signal [3]: 2.8 log2 enrichment (interaction score); binding signal [4]: 3.82 log2 enrichment (interaction score); binding signal [5]: 3.1 log2 enrichment (interaction score)

Question: For “GGCUAGAACUAGUGGAUCCCCCGGCGCCCGGCGGCUCGAGCCCGGGUAAGCGUAAAUAGUCUGCAUGCCGCCGGGCGCCAUGCCUGCAGGUCGACUCUAGAAAACAUG”, which binding signal [6] is on record?
Answer: 2.4 log2 enrichment (interaction score)

Question: Which results are given for “GGCUAGAACUAGUGGAUCCCCCGGCGCCCGGCGGCUCGAGCCCGGGUAAGUGUAAAUUGUCUGCAUGCCGCCGGGCGCCAUGCCUGCAGGUCGACUCUAGAAAACAUG”?
Answer: binding signal [7]: 6.76 log2 enrichment (interaction score); binding signal [8]: 2.9 log2 enrichment (interaction score)

Question: For “GGCUAGAACUAGUGGAUCCCCCGGCGCCCGGCGGCUCGAGCCCGGGUAAGUGUCAAUAGUCUGCAUGCCGCCGGGCGCCAUGCCUGCAGGUCGACUCUAGAAAACAUG”, which binding signal [9] is on record?
Answer: 3.19 log2 enrichment (interaction score)

Question: And the binding signal [10]?
Answer: 3.66 log2 enrichment (interaction score)

Question: What about the binding signal [11] of the same sequence?
Answer: 3.74 log2 enrichment (interaction score)

Question: For “GGCUAGAACUAGUGGAUCCCCCGGCGCCCGGCGGCUCGAGCCCGGGUAAGUGUAUAUAGUCUGCAUGCCGCCGGGCGCCAUGCCUGCAGGUCGACUCUAGAAAACAUG”, which binding signal [12] is on record?
Answer: 2.63 log2 enrichment (interaction score)

Question: With “GGCUAGAACUAGUGGAUCCCCCGGCGCCCGGCGGCUCGAGCCCGGGUAAGUGUGAAUAGUCUGCAUGCCGCCGGGCGCCAUGCCUGCAGGUCGACUCUAGAAAACAUG” as the sequence, how does the binding signal [10] read?
Answer: 0.3 log2 enrichment (interaction score)

Question: With “GGCUAGAACUAGUGGAUCCCCCGGCGCCCGGCGGCUCGAGCCCGGGUAAGUUUAAAUAGUCUGCAUGCCGCCGGGCGCCAUGCCUGCAGGUCGACUCUAGAAAACAUG” as the sequence, how does the binding signal [13] read?
Answer: 6.28 log2 enrichment (interaction score)

Question: What about the binding signal [14] of the same sequence?
Answer: 3.71 log2 enrichment (interaction score)

Question: For “GGCUAGAACUAGUGGAUCCCCCGGCGCCCGGCGGCUCGAGCCCGGGUAAGUGUUAAUAGUCUGCAUGCCGCCGGGCGCCAUGCCUGCAGGUCGACUCUAGAAAACAUG”, which binding signal [11] is on record?
Answer: 3.41 log2 enrichment (interaction score)

Question: And the binding signal [15]?
Answer: 3.11 log2 enrichment (interaction score)

Question: “GGCUAGAACUAGUGGAUCCCCCGGCGCCCGGCGGCUCGAGCCCGGGUAAGUGUAAAUAGUCUGCAUGCCGCCGGGCGCCAUGCCUGCAGGUCGACUCUAGAAAACAUG” was tested. Which binding signal [16] did it give?
Answer: 2.99 log2 enrichment (interaction score)

Question: What about the binding signal [10] of the same sequence?
Answer: 1.04 log2 enrichment (interaction score)

Question: What about the binding signal [17] of the same sequence?
Answer: 1.59 log2 enrichment (interaction score)

Question: And the binding signal [3]?
Answer: 0.61 log2 enrichment (interaction score)

Question: And the binding signal [4]?
Answer: 3.81 log2 enrichment (interaction score)

Question: And the binding signal [11]?
Answer: 1.71 log2 enrichment (interaction score)

Question: And the binding signal [18]?
Answer: 2.97 log2 enrichment (interaction score)

Question: And the binding signal [19]?
Answer: 3.88 log2 enrichment (interaction score)

Question: What about the binding signal [2] of the same sequence?
Answer: 2.18 log2 enrichment (interaction score)

Question: For “GGCUAGAACUAGUGGAUCCCCCGGCGCCCGGCGGCUCGAGCCCGGGUAAGUGUAAGUAGUCUGCAUGCCGCCGGGCGCCAUGCCUGCAGGUCGACUCUAGAAAACAUG”, which binding signal [16] is on record?
Answer: 0.98 log2 enrichment (interaction score)

Question: What about the binding signal [17] of the same sequence?
Answer: 4.75 log2 enrichment (interaction score)

Question: What about the binding signal [3] of the same sequence?
Answer: 5.6 log2 enrichment (interaction score)

Question: And the binding signal [4]?
Answer: 1.08 log2 enrichment (interaction score)

Question: What about the binding signal [5] of the same sequence?
Answer: 2.53 log2 enrichment (interaction score)

Question: And the binding signal [19]?
Answer: 0.45 log2 enrichment (interaction score)

Question: Which binding signal [13] does the source give for “GGCUAGAACUAGUGGAUCCCCCGGCGCCCGGCGGCUCGAGCCCGGGUAAGUCUAAAUAGUCUGCAUGCCGCCGGGCGCCAUGCCUGCAGGUCGACUCUAGAAAACAUG” here?
Answer: 5.33 log2 enrichment (interaction score)

Question: What does the source list for “GGCUAGAACUAGUGGAUCCCCCGGCGCCCGGCGGCUCGAGCCCGGGUAAGUGUAAAUGGUCUGCAUGCCGCCGGGCGCCAUGCCUGCAGGUCGACUCUAGAAAACAUG”?
Answer: binding signal [7]: 3.86 log2 enrichment (interaction score); binding signal [20]: 0.96 log2 enrichment (interaction score)

Question: For “GGCUAGAACUAGUGGAUCCCCCGGCGCCCGGCGGCUCGAGCCCGGGUAAGUGUAAAUCGUCUGCAUGCCGCCGGGCGCCAUGCCUGCAGGUCGACUCUAGAAAACAUG”, which binding signal [20] is on record?
Answer: 5.06 log2 enrichment (interaction score)

Question: What about the binding signal [8] of the same sequence?
Answer: 2.36 log2 enrichment (interaction score)
